# Results reported in PubChem BioAssay (NCATS).
# Where “and” joins values, the source holds several entries; their conditions need not be identical. Identical values can stand only once. Inconclusive results are not listed. Calls of active or inactive are those of the source. Unless noted, the rule behind the calls is not given here.
# Experiments:
# [1] = qHTS profiling of the MIPE4 collection as inhibitors of Plasmodium falciparum (DD2) proliferation (AID 743345); details: P. falciparum Dd2 in erythrocytes, SYBR Green DNA, 72 h; at 28.5 µM (top of the series) unless noted
# Method in brief: (§1)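 Parasite DNA was quantified by SYBR Green I fluorescence (ex 485, em 535 nm) after overnight lysis in saponin/Triton buffer at room temperature. Cultures at 0.3% parasitemia and 2.5% hematocrit were first exposed to compound for 72 h at 37 C; signals were normalised to artemisinin (0.29 uM) and vehicle wells.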
# [2] = qHTS profiling of the MIPE4 collection as inhibitors of Plasmodium falciparum (DD2) proliferation (Rep 2) (AID 743346); details: P. falciparum Dd2 in erythrocytes, SYBR Green DNA, 72 h; at 28.5 µM (top of the series) unless noted
# Method in brief: as §1
# [3] = qHTS profiling of the MIPE4 collection as inhibitors of Plasmodium falciparum (HB3) proliferation (AID 743347);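 note: plate controls were DMSO vehicle wells for no effect and artemisinin wells for full effect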; details: P. falciparum HB3 in erythrocytes, SYBR Green DNA, 72 h; at 28.5 µM (top of the series) unless noted
# Method in brief: as §1
# [4] = High-throughput drug toxicity screening in the BPDCN cell line Gen2.2 (AID 1224824); details: Gen2.2 BPDCN cells; at 45.8 µM (top of the series) unless noted;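 note: cells exposed to compounds for 48 h before reading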
# Method in brief: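 Gen2.2 cells, 500 per well in phenol red-free RPMI with 10% FBS, exposed to compounds 48 h at 37 C, 5% CO2; viability by CellTiter-Glo luminescence. Percent activity scaled to DMSO (100%) and 9.2 uM bortezomib final (0%).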
# [5] = High-throughput drug toxicity screening in the BPDCN cell line Cal-1 (AID 1224825); details: Cal-1 BPDCN cell viability, qHTS; at 45.8 µM (top of the series) unless noted
# Method in brief: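 Percent activity derived from CellTiter-Glo luminescence, scaling DMSO to 100% and 9.2 uM final bortezomib to 0%. BPDCN Cal-1 cells (500/well, RPMI plus 10% FBS) incubated with compounds 48 hours at 37C before reading.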
# [6] = qHTS assay for measurement of the activity of small molecule inhibitors on Zika virus induced Caspase-3 activity in human iPSC derived neural progenitor cells (hNPCs) (AID 1224857; active = well fitted inhibition curve with a large enough effect; note: nearly all actives have a fitted effect of over 65% in size; note: potency is the fitted concentration of half-maximal effect); details: hNPCs ZIKV-induced caspase-3/7, Caspase-Glo luminescence, 6 h; series mostly up to 45.7 µM
# Method in brief: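 Cells were plated at 350 per well and grown 16 to 20 hours. Compound pretreatment lasted one hour, after which ZIKV (2 FFU/cell) was added for 6 hours. Percent inhibition was normalized between uninfected and infected controls.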
# [7] = qHTS assay for measurement of the activity of small molecule inhibitors on Zika virus induced Caspase-3 activity in human astrocytoma cells (AID 1224859; active = well fitted inhibition curve with a large enough effect; note: potency is the fitted concentration of half-maximal effect); details: SNB-19 ZIKV-induced caspase-3/7, luminescence, 6 h; series mostly up to 45.7 µM
# Method in brief: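 Percent inhibition of virus-induced caspase-3/7 signal is calculated against uninfected and ZIKV-infected control cells. Cells are SNB-19, infected at 2 FFU/cell for 6 h after 1 h compound exposure.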
# [8] = qHTS Screen of the MIPE 4.0 Collection Against Ewings Sarcoma (EW8) (AID 1259255; active = well fitted inhibition curve with a large enough effect; note: nearly all actives have a fitted effect of over 35% in size; note: potency is the fitted concentration of half-maximal effect;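 for viability: 100% = DMSO-treated cells and 0% = medium-only wells without cells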); details: EW8 Ewing sarcoma viability, CellTiter-Glo, 48 h; series mostly up to 45.8 µM
# Method in brief: (§2)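 CellTiter-Glo luminescence after 48 h compound exposure (titration) gave viability; percent activity used DMSO-treated cells as no inhibition and medium-only wells as full inhibition. Cells grown in RPMI/5% FBS, dosed 4 h post-seeding.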
# [9] = qHTS Screen of the MIPE 4.0 Collection Against Ewings Sarcoma (TC71) (AID 1259253; active = well fitted inhibition curve with a large enough effect; note: nearly all actives have a fitted effect of over 40% in size; note: potency is the fitted concentration of half-maximal effect); details: TC71 Ewing sarcoma viability, CellTiter-Glo, 48 h; series mostly up to 45.8 µM
# Method in brief: as §2
SMILES,"parasite growth remaining, % of DMSO control (lower = more inhibition) [1] [%]","parasite growth, % of control (lower = inhibition) [2] [%]","growth, % of control [3] [%]","cell viability, % of control (lower = more cytotoxic) [4] [%]",viability (% of control) [5] [%],Potency [6],Potency [7],Potency [8],Potency [9]
O=C(NC(Cc1cc(=O)[nH]c2ccccc12)C(=O)O)c1ccc(Cl)cc1 (stereo unspecified),96.8,89.9,75.3,149,108,inactive,inactive,inactive,
Cc1cccc(-c2[nH]ncc2-c2ccc3ncccc3n2)n1,94.4,81.1,52.8,759,106,inactive,inactive,inactive,inactive
CCN(CCO)CCCC(C)Nc1ccnc2cc(Cl)ccc12 (stereo unspecified),16.9,15.4,49.8,86.1,8.28,inactive,inactive,,
Cc1cc(O)c2c(c1)C(=O)c1cc(O)cc(O)c1C2=O,,,98.6,207,109,9.35 µM (active) and 2.51 µM (active),9.35 µM (active),inactive,inactive
O=C(O)c1cn(-c2ccc(F)cc2)c2cc(N3CCNCC3)c(F)cc2c1=O,67.2,50.7,208,47.7,79.5,inactive,inactive,,
Cc1ccc(NC(=O)c2ccc(CN3CCN(C)CC3)cc2)cc1Nc1nccc(-c2cccnc2)n1,10.8,24.1,4.5,308,81,inactive,inactive,,
CCOC(=O)c1c(C)n(C)c2ccc(O)cc12,93.3,87.1,66.7,232,87.8,inactive,inactive,,
Cc1c(C(=O)NN2CCCCC2)nn(-c2ccc(Cl)cc2Cl)c1-c1ccc(Cl)cc1,8.4,17.7,8.97,24.4,13.1,inactive,inactive,26.4 µM (active),23.5 µM (active)
CC[C@]1(O)C[C@H]2CN(CCc3c([nH]c4ccccc34)[C@@](C(=O)OC)(c3cc4c(cc3OC)N(C=O)[C@H]3[C@@](O)(C(=O)OC)[C@H](OC(C)=O)[C@]5(CC)C=CCN6CC[C@]43[C@@H]65)C2)C1,18,19.1,5.89,10.7,10.9,inactive,inactive,,0.0033 µM (active)
Cc1cc(=O)oc2cc(O)ccc12,101,107,105,183,104,inactive,inactive,inactive,
O=C1c2c(O)cc(O)cc2OC(c2ccc(O)c(O)c2)C1O (stereo unspecified),93.8,64.4,99.5,155,105,inactive,inactive,inactive,
Cc1ncc([N+](=O)[O-])n1CC(C)O (stereo unspecified),95.7,94.8,99.2,120,98.4,inactive,inactive,inactive,
Cc1ccc(C(=O)c2cc(O)c(O)c([N+](=O)[O-])c2)cc1,93.6,82.4,92.8,52.4,73.3,inactive,inactive,,
O=C(NCCO[N+](=O)[O-])c1cccnc1,87,118,108,178,117,inactive,inactive,inactive,
S=c1nc[nH]c2nc[nH]c12,96,6.58,55.2,203,89.6,inactive,inactive,2.64 µM (active),1.87 µM (active)
Cc1ccc(C)c(OCCCC(C)(C)C(=O)O)c1,47.3,8.19,3.44,120,51,inactive,inactive,,
Oc1ccc(-c2nc(-c3ccc(F)cc3)c(-c3ccncc3)[nH]2)cc1,79.6,35.5,24.5,136,54.8,inactive,inactive,,
C=C(c1ccc(C(=O)O)cc1)c1cc2c(cc1C)C(C)(C)CCC2(C)C,81.7,105,76.8,577,89.3,inactive,inactive,,inactive
CN1CCC(=C2c3ccccc3CCc3sccc32)CC1,50.7,14.9,8.17,93.1,69,inactive,inactive,,
